CASP6 VEID inh: inhibitors of human caspase-6; P55212; purified caspase-6, Z-VEID-R110 cleavage fluorescence; inhibition, % at 12.5 µM; hit rate 0.53% among 350,000; AID 686996;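 active = mean inhibition across replicates at least about 35%, with every replicate also reaching that limit, limit read from the data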
UBC9 SUMO inh: blocks human SUMOylation mediated by UBC9 | inhibition, % at 35 µM | AID 2006 | P63279 | HTRF SUMOylation assay, SAE1/SAE2 + UBC9, in vitro | hit rate 0.36% among 290,000; in the data active = inhibition above about 50%, passing the limit was not always enough
SIRT5 block: sirtuin-5 (human) deacylase inhibition; AID 652115; hit rate 1.1% among 330,000; inhibition, % at 15 µM; Purified SirT5, succinyl-peptide AMC, trypsin-coupled fluorescence; Q9NXA8; in the data active = inhibition above about 15%
NSD2 inh: blocks human histone methyltransferase NSD2; inhibition, % at 12.5 µM; NSD2 peptide methylation, AlphaScreen, 120 min; hit rate 0.54% among 310,000; in the data active = inhibition above about 50%
Hits are given with their value; 0 = inactive; - = no result shown. Only some compounds are listed: those with a hit (about 1.6% of all), similar ones and a draw of the others.

SMILES	CASP6 VEID inh	UBC9 SUMO inh	SIRT5 block	NSD2 inh
COC(=O)c1c(-c2ccc(OC)cc2)oc2ccc(-c3cc(OC)c(OC)c(OC)c3)cc12	0	-	23	-
CC(=O)Nc1ccc(/C(C)=N/NC(=O)c2ccc(CN3CCOCC3)cc2)cc1	0	0	35.2	0
CO[C@@H]1CN(C)C(=O)c2cc(NS(C)(=O)=O)ccc2OC[C@H](C)NC[C@H]1C	0	-	0	-
O=[N+]([O-])c1ccc2nc(CCCc3nc4ccc([N+](=O)[O-])cc4[nH]3)[nH]c2c1	0	69	0	0
Cc1ccc(-c2nc3ccc([N+](=O)[O-])cc3[nH]2)cc1	0	0	0	0
CCOc1nc(NCCO)nc(Nc2cc(Cl)ccc2OC)n1	0	0	0	0
COc1ccc2c3c(n(C)c2c1)[C@@H](CO)N(C(=O)C1CC1)CC31CCN(C)CC1	0	-	0	-
C[C@H]1CN([C@@H](C)CO)S(=O)(=O)c2ccc(C#Cc3ccccc3F)cc2O[C@H]1CN(C)C(=O)c1ccc2c(c1)OCO2	0	-	17	-
COc1ccc(C(=O)c2c(-c3ccc(OC)cc3)oc3ccc(-c4cc(OC)c(OC)c(OC)c4)cc23)cc1	0	-	0	-
CCOC(=O)n1c(=O)n(C)c2ccc(Cl)cc21	0	0	20	0
Cc1c(C)c2cc(Cl)c(O)c(CN3CCCC(C)C3)c2oc1=O (configuration not stated)	-	0	-	0
C[C@@H]1CN([C@@H](C)CO)C(=O)c2cc(-c3cccc(F)c3)cnc2O[C@@H]1CN(C)Cc1ccncc1	0	-	20.9	-
O=C(N=C1c2ccccc2CN1c1cccc(S(=O)(=O)N2CCOCC2)c1)c1ccccc1	-	-	-	0
Cc1ccc(S(=O)(=O)N(C)C[C@@H]2Oc3ncc(-c4ccccc4)cc3C(=O)N([C@@H](C)CO)C[C@@H]2C)cc1	0	-	0	-
C=CCNc1nc(Nc2cc(Cl)ccc2OC)nc(OC)n1	39	0	0	0
Cc1cccc2cc(C(=O)CS(=O)(=O)c3ccc(Cl)cc3)c(=O)oc12	-	-	-	0
Nc1c(C(=O)NCc2ccccc2)c2nc3ccccc3nc2n1CCCN1CCOCC1	0	98.5	0	0
CCNC(=O)C[C@H]1CC[C@@H]2[C@H](COc3ccc(NC(=O)c4ccc5c(c4)OCO5)cc3C(=O)N2C)O1	0	-	0	-
COc1ccc(CN(C)C(=O)c2ccc(Oc3ccccc3)cc2)cc1F	0	0	0	0
Cc1ccc(S(=O)(=O)Nc2ccc3c(c2)C(=O)N([C@@H](C)CO)C[C@@H](C)[C@@H](CN(C)S(=O)(=O)c2ccccc2)OCCCC[C@H](C)O3)cc1	0	-	0	-
C/C(=N\NC(=O)c1ccc(CN2CCOCC2)cc1)c1ccc(NC(=O)c2ccccc2)cc1	0	0	0	0
Nc1nnc(CC(=O)N/N=C/c2cc([N+](=O)[O-])cc(Br)c2O)s1	0	99.2	47.0	0
CC(C)(C)c1ccc(C(=O)Nc2ccc(S(=O)(=O)Nc3cnc4ccccc4n3)cc2)cc1	60.5	0	0	0
Cc1noc(C)c1S(=O)(=O)Nc1ccc2c(c1)C(=O)N([C@@H](C)CO)C[C@@H](C)[C@@H](CN(C)CC1CCCCC1)O2	0	-	0	-
O=C(/C=C/c1ccc([N+](=O)[O-])cc1)N1CCN(Cc2ccccc2)CC1	0	0	0	0
SMILES	CASP6 VEID inh	UBC9 SUMO inh	SIRT5 block	NSD2 inh
CCCC#Cc1ccc2c(c1)O[C@H](CN(C)C(=O)c1ccccc1F)[C@@H](C)CN([C@@H](C)CO)S2(=O)=O	0	-	19	-
O=C(Nc1cccn(Cc2cccc(F)c2)c1=O)NC1CCCCC1	0	99.4	0	0
COc1ccc(-c2nn(-c3ccccc3)cc2N)cc1	0	0	0	63
CCC(=O)c1ccccc1OCCN1C(=O)NC(C)(C)C1=O	0	0	0	0
COc1cccc(CNC(=O)[C@@H]2CCCN2)c1	0	-	25.0	-
COc1ccc(CNC(=O)/C=C/[C@H]2O[C@@H](n3cc(C)c(=O)[nH]c3=O)C[C@@H]2O)cc1	0	-	0	-
COc1cccc(-c2ccc3c(c2)[C@H]2[C@H](CCN2S(=O)(=O)c2cccc(OC)c2)[C@H](CO)N3)c1	0	-	0	-
COc1cc(N)c(Cc2nccc3cc(OC)c(OC)cc23)cc1OC	0	0	0	0
CCSc1nnc(NC(=O)Cc2ccc(OC)cc2)s1	0	0	19.8	0
O=C(CN1C(=O)NC2(CCCC2)C1=O)N1CCN(c2ccccc2O)CC1	0	-	18	0
CCOc1cccc2cc(-c3nnc(NCc4ccco4)s3)c(=O)oc12	-	61.1	-	0
O=C(NCC(F)(F)F)[C@@H]1[C@@H](CO)[C@@H]2Cn3c(cccc3=O)[C@@H]2N1Cc1cccc(F)c1	0	-	16	-
Cc1ccc(S(=O)(=O)Nc2ccc3c(c2)C(=O)N([C@H](C)CO)C[C@@H](C)[C@@H](CN(C)CC2CCCCC2)OCCCC[C@H](C)O3)cc1	0	-	17.5	-
Cc1nc2c(-c3ccc(F)cc3)cnn2c2c1CCC2	56	0	0	0
